# Data taken from PubChem BioAssay (Tox21).
# Records with an inconclusive call do not appear. Where a call stands in place of a potency, no number is given. A number with no mark means an inactive call. Calls of active or inactive are those of the source. Calls come from the whole dose curve.
# Biological target: Acetylcholinesterase (Homo sapiens) (UniProt P22303)
# Experiment: Acetylcholinesterase (AChE) small molecule antagonists: fluorescence cell-based qHTS assay (AID 1347398); note: nearly all actives have a fitted effect of over 50% in size
# Settings: SH-SY5Y cells; Potency: AChE activity; outcome: AChE activity; series mostly up to 115 µM
# Source text: National Center for Advancing Translational Sciences [NCATS]
# Division of Preclinical Innovation [DPI]
# U.S. Environmental Protection Agency [EPA]
# National Institutes of Environmental Health Sciences [NIEHS]
# National Toxicology Program [NTP]
# U.S. Food and Drug Administration [FDA]
# Acetylcholinesterase (AChE) is the primary cholinesterase in the body that hydrolyzes a key neurotransmitter, acetylcholine. Inhibition of AChE activity can lead to neurotoxicity. Known inhibitors of AChE include organophosphorous pesticides (OP), chemical warfare agents, drugs, and various phytochemicals.
# A homogenous cell-based assay using Amplitetrade mark Fluorimetric Acetylcholinesterase Assay Kit *Green Fluorescence* (AAT Bioquest, Sunnyvale, CA) was used to evaluate the chemicals in the Tox21 10K library that inhibit AChE activity. The assay uses Thiolite Green to quantify the thiocholine produced from the hydrolysis of acetylthiocholine by AChE from the SH-SY5Y cells. AChE can hydrolyze acetylthiocholine to create thiocholine. Thiolite Green is fluorescent when reacting with thiocholine. It has spectral properties similar to those of fluorescein. The fluorescence intensity of Thiolite Green is used to measure AChE activity. Its signal can be easily read by a fluorescence microplate reader at Ex/Em = 490/520 nm.
# Tox21 Assay Protocol Summary:
# For cell-based AChE assay, 2,000 SH-SY5Y cells in 4 uL/well were dispensed into black, clear-bottom 1536-well plates using a Multidrop Combi (Thermo Scientific) dispenser. The assay plates were incubated overnight at 37 C to allow cells to attach to the wells, followed by the transfer of 23 nL compound or DMSO (vehicle control) by a Pintool station (Wako Automation, CA). The plates were incubated for 30 min at 37 C and 5% CO2, followed by the addition of 4 uL of detection cocktail solution (ThioliteGreen, acetylthiocholine) into each well using Flying Reagent Dispenser (Beckman Coulter, CA) and then following 40 min incubation at room temperature. Fluorescent intensity (Ex/Em = 490/520 nm) was measured using an Envision plate reader (PerkinElmer, MA).
# Sequence of Acetylcholinesterase (Homo sapiens) (P22303 whole entry, looked up): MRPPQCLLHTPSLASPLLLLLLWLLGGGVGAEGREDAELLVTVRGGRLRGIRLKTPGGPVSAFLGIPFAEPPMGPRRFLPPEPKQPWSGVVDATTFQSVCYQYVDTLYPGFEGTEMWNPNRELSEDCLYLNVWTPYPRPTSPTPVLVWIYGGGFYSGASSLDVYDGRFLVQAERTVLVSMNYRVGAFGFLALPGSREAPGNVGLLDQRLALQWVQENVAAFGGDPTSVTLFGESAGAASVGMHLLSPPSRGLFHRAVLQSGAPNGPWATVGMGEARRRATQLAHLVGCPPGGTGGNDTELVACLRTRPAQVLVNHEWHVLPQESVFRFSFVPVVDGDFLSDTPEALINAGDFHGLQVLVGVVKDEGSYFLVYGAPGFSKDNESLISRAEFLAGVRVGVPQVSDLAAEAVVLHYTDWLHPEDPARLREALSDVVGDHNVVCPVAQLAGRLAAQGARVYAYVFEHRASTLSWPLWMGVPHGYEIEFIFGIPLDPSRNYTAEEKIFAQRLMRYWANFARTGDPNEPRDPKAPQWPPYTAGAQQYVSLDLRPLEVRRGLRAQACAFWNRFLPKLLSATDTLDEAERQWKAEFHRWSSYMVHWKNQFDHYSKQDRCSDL
SMILES,Potency,"activity change, negative = inhibition"
CC1=CCC(C(C)(C)O)CC1 (stereo not given),inactive,–
Cc1ccc2ccc(Cl)cc2n1,inactive,–
CCCCC(CC)COC(=O)c1ccccc1 (stereo not given),inactive,–
C=Cc1cccc(C)c1,inactive,–
O=C1c2ccccc2C(=O)c2cc(O)ccc21,inactive,–
CCCCC(CC)COP(=O)(OCC(CC)CCCC)OCC(CC)CCCC (stereo not given),inactive,–
CC(C)(C)C(=O)CCc1ccc(Cl)cc1,inactive,–
CC(=O)O[C@@H]1CC2C3CCc4cc(OC(=O)c5ccccc5)ccc4C3CCC2(C)[C@H]1OC(C)=O (stereo not given in full),inactive,–
CCCOCCO,inactive,–
CCCCCCCCn1sc(Cl)c(Cl)c1=O,inactive,–
O=C(CCCCC(=O)Nc1c(I)cc(I)c(C(=O)O)c1I)Nc1c(I)cc(I)c(C(=O)O)c1I,inactive,–
CC1(C)CCC[C@]2(C)[C@H]3CC(=O)O[C@]3(C)CC[C@@H]12,inactive,–
CC1(C)[C@@H]2CC[C@]3(C2)[C@@H]1C(=O)CCC3(C)C,inactive,–
Cc1cccc(C)c1OCC(=O)N[C@@H](Cc1ccccc1)[C@@H](O)C[C@H](Cc1ccccc1)NC(=O)[C@H](C(C)C)N1CCCNC1=O,inactive,–
Clc1nc(C(Cl)(Cl)Cl)c(Cl)c(Cl)c1Cl,inactive,–
C=C[Si](OCCOC)(OCCOC)OCCOC,inactive,–
COc1ccc(CN(CCN(C)C)c2ccccn2)cc1,inactive,–
CCCCCCCCS(=O)(=O)Cl,inactive,–
Cc1ccc2nc3sc(=O)sc3nc2c1,–,1.71% [at 23.8 µM]
O=C(Nc1ncc([N+](=O)[O-])s1)c1cccs1,inactive,–

SMILES,Potency,"activity change, negative = inhibition"
C/C=C\C/C=C/CCCCCCCCOC(C)=O,inactive,–
COC(=O)[C@H]1[C@H]2C[C@@H]3c4[nH]c5cc(OC)ccc5c4CCN3C[C@H]2C[C@@H](OC(=O)c2cc(OC)c(OC)c(OC)c2)[C@@H]1OC,inactive,–
Nc1cc([N+](=O)[O-])ccc1Cl,inactive,–
CCCCCCCCCCCCN1CCCC1=O,inactive,–
Cc1cccc(OCC(O)CNC(C)(C)C)c1C (stereo not given),inactive,–
CCCC(=O)OCC(COC(=O)CCC)OC(=O)CCC,inactive,–
CCC/C=C/C=O,inactive,–
CC(=O)OCC(=O)[C@@]12N=C(C)O[C@@H]1C[C@H]1[C@@H]3CCC4=CC(=O)C=C[C@]4(C)[C@H]3[C@@H](O)C[C@@]12C,inactive,–
CCc1ncc(C)[nH]1,inactive,–
OCC1CC=CCC1 (stereo not given),inactive,–
COC(=O)Nc1nc2ccc(C(=O)C3CC3)cc2[nH]1,inactive,–
COc1ccccc1N1CCN(CCCCNC(=O)c2ccc(-c3ccc(C(C)=O)cc3)cc2)CC1,inactive,–
CCO[Si](CC)(OCC)OCC,inactive,–
Nc1ccc(S(=O)(=O)Nc2ccnn2-c2ccccc2)cc1,–,5.71% [at 23.8 µM]
O=C(O)c1nc(Cl)c(Cl)c(Cl)c1Cl,inactive,–
Cc1ccc(O)c(-n2nc3ccccc3n2)c1,inactive,–
CCc1cc(C(C)(C)C)c(O)c(C(C)(C)C)c1,inactive,–
O=C(OCc1ccccc1)c1ccccc1,inactive,–
NC(N)=Nc1nc(CSCC/C(N)=N/S(N)(=O)=O)cs1,inactive,–
C1CCSC1,inactive,–
